Molecules are shown by their SMILES. “And” between values parts separate entries of the source, which are not always exact repeats. Equal values may be shown once. Hit rate of the full screen: of about 63,000 compounds, about 1,100 (1.7%) were called active. Rule as the data show it: active = cytotoxicity above about 50%; inactive = the rest. Only a selection was taken, and actives are over-represented in it overall. Measured potencies and affinities stand elsewhere. Some compounds were tested as several samples or in several runs, with calls that do not always agree.

This assay is described as follows: cytotoxicity in HPDE-C7 cells, cell-based, fluorescence, HTS (AID 430).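 Also: cells exposed to compound for 48 hours before viability readout; 0% = vehicle and 100% = reference cytotoxic drug.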 To be noted: HPDE-C7 pancreatic duct cells viability, at 10 µM, stronger effect = higher value.
Consider `CCC(=NCc1ccc2c(c1)OCO2)c1c(O)n(C2CCCCC2)c(=O)[nH]c1=O`, for which the cytotoxicity is 64.4% (active).

On to `CC12CCCCC1N(O)CN2O` (stereo not given), for which the cytotoxicity is -2.3% (inactive).

As for `Cc1nc2ccccc2c(=O)n1-c1cccc(O)c1`, the cytotoxicity is 3.6% (inactive).

Turning to `Cc1cccc(OC(=O)N2CCOCC2)c1`, the cytotoxicity is -0.2% (inactive).

Turning to `CCn1nc(-c2cccs2)nc2c(=O)n(C)c(=O)nc1-2`, the cytotoxicity is 114% (active).

Turning to `C=CCn1c(O)c(C(C)=NCc2cccnc2)c(=O)[nH]c1=O`, the cytotoxicity is 8.9% (inactive).

For the compound `CCCCn1c(=O)c(C(=O)Nc2ccccc2S(N)(=O)=O)c(O)c2ccccc21`, the cytotoxicity was -2.2% (inactive).

With `COc1ccc(Cn2c(N)c(C(=O)NCc3ccco3)c3nc4ccccc4nc32)cc1`, the cytotoxicity is 69.5% (active).

On to `CCCCn1c(O)c(C(CC)=NCc2ccc3c(c2)OCO3)c(=O)[nH]c1=O`, for which the cytotoxicity was 10% (inactive).

Take `CCC(=Nc1ccccc1NC(C)=O)c1c(O)n(C)c(=O)n(C)c1=O`: the cytotoxicity was 41.8% (inactive).

In the case of `Cc1nc2ccc(Cl)cn2c1P(=S)(N1CCOCC1)N1CCOCC1`, the cytotoxicity was -4.2% (inactive).

For `N#Cc1ccc(N2CCNCC2)c(F)c1`, the cytotoxicity is 8.7% (inactive).

Turning to `CCCCn1c(N)c(C(=O)NCCN2CCOCC2)c2nc3ccccc3nc21`, the cytotoxicity was 1.4% (inactive).

Regarding `Fc1ccc2c(c1)nnn2C1CCN(Cc2nnnn2C2CCCCC2)CC1`, the cytotoxicity was -8% (inactive).

`O=C(CN1C(=O)CN=C(c2ccccc2Cl)c2cc(Cl)ccc21)NCc1ccco1`: the cytotoxicity was 2.5% (inactive).

For the compound `C[C@@]1(CO)[C@H](O)CC[C@@]2(C)[C@H]1CC[C@H]1C[C@@H]3C[C@@]12CC[C@]3(O)CO`, the cytotoxicity is 82.5% (active).

Consider `Cn1c2ccccc2c2c(C(=O)N3CCC4(CC3)OCCO4)cn(C3CCCCC3)c(=O)c21`, for which the cytotoxicity was -1.3% (inactive).

On to `COc1ccc(C(=O)C(C)(C)NO)cc1`, for which the cytotoxicity was -9.5% (inactive).

As to `CCCCCn1c(=O)c(C(=O)Nc2ccncc2)c(O)c2ccccc21`, the cytotoxicity was 68.6% (active).

As for `CCCCCn1c(=O)c(C(=O)NCc2ccncc2)c(O)c2ccccc21`, the cytotoxicity is 60.6% (active).

Regarding `Cc1nc2c(c(C)nn2-c2ccccc2)c(C)c1CCC(=O)N1CCC2(CC1)OCCO2`, the cytotoxicity was -12.1% (inactive).

With `c1ccc2c(c1)[nH]c1cnccc12`, the cytotoxicity was 72.4% (active).

For the compound `O=C(COc1ccccc1)N1CCN(C/C=C/c2ccccc2)CC1`, the cytotoxicity was 1.6% (inactive).

`c1cc2n(c1)-c1c(ccc3c1OCO3)CNC2c1ccc2c(c1)OCO2` (stereo not given): the cytotoxicity is 29.3% (inactive).

With `CCn1nc(-c2ccccc2)nc2c(=O)n(C)c(=O)nc1-2`, the cytotoxicity is 119% (active).

Consider `Cn1c(O)c(/C=N/c2ccccn2)c(=O)n(C)c1=O`, for which the cytotoxicity is -18.2% (inactive).

On to `CCCCOc1ccc(CN2CCN(CCO)CC2)cc1`, for which the cytotoxicity is 23.7% (inactive).

As to `c1ccc2c3c([nH]c2c1)CNCC3`, the cytotoxicity is -4.7% (inactive).

`CC(CCc1ccccc1)NC(C)C(O)c1ccc(O)cc1` (stereo not given): the cytotoxicity is 8.9% (inactive).

With `COc1cc(OC)cc(-n2nc(C(=O)N3CCC4(CC3)OCCO4)c3ccccc3c2=O)c1`, the cytotoxicity was -1.5% (inactive).

On to `O=C1CN=C(c2ccccc2)c2oc3ccc(Br)cc3c2N1`, for which the cytotoxicity is -10.4% (inactive).

As to `COc1cccc(OC)c1C1=NCC(=O)Nc2c1oc1ccc(Br)cc21`, the cytotoxicity is 72.5% (active).

With `COc1ccc(CCNC(=O)c2c(N)n(CCN3CCOCC3)c3nc4ccccc4nc23)cc1`, the cytotoxicity is 62.9% (active).

Consider `CCc1nc2ccccc2c(=O)n1-c1cccc(OC)c1`, for which the cytotoxicity is 18.7% (inactive).

For the compound `NC(=O)C1(N2CCCCC2)CCN(Cc2ccccc2)CC1`, the cytotoxicity is -8.8% (inactive).

With `Cc1cccc(N2CCc3c2nc2ccccc2c3N)c1`, the cytotoxicity is 24.2% (inactive) and 50.1% (active).

With `COc1ccc2nc(NC(=O)CCc3nc(C4=CCN(C)CC4)no3)sc2c1`, the cytotoxicity is -12.4% (inactive).

For the compound `CCOC(=O)c1c(N)n(CCN2CCCCC2)c2nc3ccccc3nc12`, the cytotoxicity was 9.2% (inactive).

As to `O=C(c1cc(-c2cccnc2)nc2ccc(Cl)cc12)N1CCC2(CC1)OCCO2`, the cytotoxicity was 4.7% (inactive).

In the case of `O=C1NC(=O)C2(Cc3c(nc4ccccn4c3=O)N3CCCCCC32)C(=O)N1Cc1ccccc1` (stereo not given), the cytotoxicity was 48.1% (inactive).

With `O=c1c2ccccc2nc(-c2cccs2)n1-c1cnccn1`, the cytotoxicity was 2.1% (inactive).

In the case of `CCc1nc(N2CCNCC2)c(C#N)c2c1CSC(C)(C)C2`, the cytotoxicity is 37.6% (inactive).

For `O=C(Cn1ncc2ccccc21)N1CCC2(CC1)OCCO2`, the cytotoxicity was -19.4% (inactive).

For `CCOc1ccc(C2SCC(=O)Nc3c2c(=O)[nH]n3C2CCCCCC2)cc1` (stereo not given), the cytotoxicity was -18.2% (inactive).

`CNCC(O)c1ccc(O)cc1` (stereo not given): the cytotoxicity is 50.6% (active).

On to `COc1cc(OC)c(OC)cc1CNC(C)C(O)c1ccccc1` (stereo not given), for which the cytotoxicity was 2.2% (inactive).

Consider `COc1ccc2c(c1)CC1(CN2C)C(=O)NC(=O)N(c2ccc(C)cc2)C1=O` (stereo not given), for which the cytotoxicity was 5.9% (inactive).

Regarding `COc1ccc(C2SCC(=O)Nc3c2c(=O)[nH]n3C2CCCCCC2)cc1` (stereo not given), the cytotoxicity was 90.9% (active).

As for `O=c1[nH]c(=O)n(C2CCCCCC2)c(O)c1C=NCCCN1CCOCC1`, the cytotoxicity is 2.2% (inactive).

On to `O=C(c1ccc(CS(=O)(=O)c2ccccc2)o1)N1CCC2(CC1)OCCO2`, for which the cytotoxicity was -2.7% (inactive).

In the case of `O=C(Nc1cccnc1)c1c(O)c2c(n(Cc3ccccc3)c1=O)CCCC2`, the cytotoxicity was 1% (inactive).

Consider `CCCCCCn1c(O)c(C=Nc2c(C)n(C)n(-c3ccccc3)c2=O)c(=O)[nH]c1=O`, for which the cytotoxicity was 5.3% (inactive).

As to `CCCCc1ccc2[nH]cc(CCN)c2c1`, the cytotoxicity was 62.3% (active).

Regarding `O=c1cccc2n1CC1CC2CN(Cc2ccc3c(c2)OCO3)C1` (stereo not given), the cytotoxicity is -17.1% (inactive).

Regarding `CC1(C)C(C(=O)NCc2ccco2)C1(C)C`, the cytotoxicity is -21.5% (inactive).

Take `Cc1nnc2ccc(N3CCN(C)CC3)nn12`: the cytotoxicity is -0.1% (inactive).

On to `CSc1ccc(CNC2CN3CCC2CC3)cc1` (stereo not given), for which the cytotoxicity was -5.8% (inactive).

On to `CCCCCn1c(=O)c(C(=O)NCc2ccccn2)c(O)c2ccccc21`, for which the cytotoxicity was 2.6% (inactive).

Consider `O=c1c(C=NCCN2CCNCC2)c(O)n(C2CCCCC2)c(=O)n1C1CCCCC1`, for which the cytotoxicity is 62.8% (active).

For the compound `CNCC(O)c1cccc(OC(=O)c2ccccc2C)c1` (stereo not given), the cytotoxicity is -3.3% (inactive).

In the case of `CCOC(=O)c1cc2c(cn1)[nH]c1ccccc12`, the cytotoxicity was 30.4% (inactive).

In the case of `CCCCn1c(=O)c(C(=O)Nc2cnccn2)c(O)c2ccccc21`, the cytotoxicity is 60.1% (active).

Turning to `CCCCCCn1c(=O)c(C(=O)Nc2ccncc2)c(O)c2ccccc21`, the cytotoxicity is 37.2% (inactive).

`CC(=NCc1cccnc1)c1c(O)n(Cc2ccccc2)c(=O)[nH]c1=O`: the cytotoxicity was -13.3% (inactive).

For `CCCCCCn1c(=O)c(C(=O)Nc2c(C)n(C)n(-c3ccccc3)c2=O)c(O)c2ccccc21`, the cytotoxicity is 51.8% (active).

Regarding `CCCCc1nc2ccccc2c(=O)n1-c1ccc(O)cc1`, the cytotoxicity was -5.1% (inactive).

Take `COc1ccc2[nH]cc(CCN(C)C)c2c1`: the cytotoxicity is -6% (inactive).

As to `CCCCc1nc(N2CCNCC2)c(C#N)c2c1CSC(C)(C)C2`, the cytotoxicity is 52.3% (active).

As for `NCCc1c[nH]c2ccc(F)cc12`, the cytotoxicity is -7.7% (inactive).

For the compound `Nc1c(C(=O)NCc2ccco2)c2nc3ccccc3nc2n1Cc1ccc(F)cc1`, the cytotoxicity is 80.9% (active).

With `COc1ccc(CC2c3cc(OC)c(OC)cc3CCN2C)cc1OC` (stereo not given), the cytotoxicity is 3.5% (inactive).

On to `CCCCCCn1c(N)c(C(=O)NCCN2CCOCC2)c2nc3ccccc3nc21`, for which the cytotoxicity is 72.1% (active).

`COc1ccc(C2NCc3ccc4c(c3-n3cccc32)OCO4)cc1OC` (stereo not given): the cytotoxicity is -0.1% (inactive).

On to `O=C(Cc1ccccc1)OCCN1CCCCC1`, for which the cytotoxicity was 0.7% (inactive).

`C=Cn1ccnc1P(=S)(c1ccn(C)c1)c1nccn1C=C`: the cytotoxicity is 7.8% (inactive).

On to `COc1ccc(C2NCc3ccc4c(c3-n3cccc32)OCO4)cc1O` (stereo not given), for which the cytotoxicity was 63.9% (active).

Turning to `CCOc1ccccc1C1SCC(=O)Nc2c1c(=O)[nH]n2C(CC)CC` (stereo not given), the cytotoxicity is -4% (inactive).

In the case of `Cc1cc(NC(=O)COC(=O)c2c(C)nn(Cc3ccccc3Cl)c2Cl)no1`, the cytotoxicity is 3.7% (inactive).

For the compound `COc1ccc(C2SCC(=O)Nc3c2c(=O)[nH]n3C2CCCCC2)cc1` (stereo not given), the cytotoxicity was -0.7% (inactive).

Take `COc1ccc(Cn2c(N)c(C(=O)NCc3ccco3)c3nc4ccccc4nc32)cc1OC`: the cytotoxicity is 2.8% (inactive).

For the compound `COC(=O)c1cc2c(s1)=NC=NP=2(N1CCOCC1)N1CCOCC1`, the cytotoxicity is -14.1% (inactive).

For the compound `O=c1[nH]c(=O)n(CCC2=CCCCC2)c(O)c1C=NCCCn1ccnc1`, the cytotoxicity is -30.8% (inactive).

In the case of `CC(=O)C1=C(C)OC(N)=C(C(=O)OC(C)C)C12C(=O)Nc1ccccc12` (stereo not given), the cytotoxicity was -8.9% (inactive).

With `CCCCNC(=O)c1c(N)n(CCCOC)c2nc3ccccc3nc12`, the cytotoxicity was 24.4% (inactive).

For `OCCNc1c2c(nc3ccccc13)CCCC2`, the cytotoxicity is -2.4% (inactive).

`O=C(C(Cc1ccccc1)NS(=O)(=O)c1cccc2nsnc12)N1CCC2(CC1)OCCO2` (stereo not given): the cytotoxicity is -4.1% (inactive).

Turning to `CC(C)=CCC12CN3CCN(CC(C3)C1=O)C2`, the cytotoxicity is -7.6% (inactive).

As for `O=C(O)C(O)(c1ccccc1)C1CCCC1` (stereo not given), the cytotoxicity was 13.6% (inactive).

`C=CCN1C(=O)CSc2ccc(C(=O)N3CCC4(CC3)OCCO4)cc21`: the cytotoxicity is -17.9% (inactive).

Regarding `NCCCP(=O)(O)CCc1ccccc1`, the cytotoxicity was -5.8% (inactive).

As for `C=CCN1C(=O)C2(C(C(=O)OCC)=C(N)Oc3ccccc32)c2c1c1ccccc1oc2=O` (stereo not given), the cytotoxicity is 5.2% (inactive).

For `CCCCCn1c(N)c(C(=O)NCCN2CCOCC2)c2nc3ccccc3nc21`, the cytotoxicity is 10.6% (inactive).

Turning to `Cc1ccc(-c2nc(CS(=O)CC(=O)N3CCC4(CC3)OCCO4)c(C)o2)cc1` (stereo not given), the cytotoxicity was 1.6% (inactive).

Take `Nc1c(C(=O)NCCN2CCOCC2)c2nc3ccccc3nc2n1Cc1ccco1`: the cytotoxicity is 5.7% (inactive).

For the compound `O=c1[nH]c(=O)n(CCc2ccc(F)cc2)c(O)c1C=NCCCn1ccnc1`, the cytotoxicity is -19.6% (inactive).

`COCCOC(=O)c1c(N)n(Cc2ccco2)c2nc3ccccc3nc12`: the cytotoxicity is 17.4% (inactive).

With `O=c1[nH]c(=O)n(Cc2ccccc2)c(O)c1C=NCCN1CCNCC1`, the cytotoxicity is -11.2% (inactive).

Turning to `CCCCn1c(=O)c(C(=O)Nc2nc3ccccc3[nH]2)c(O)c2ccccc21`, the cytotoxicity is 15.2% (inactive).

`CN(C)CP(=O)(Nc1ccccc1)N(C)C` (stereo not given): the cytotoxicity is -14.4% (inactive).

Take `O=C(Nc1ccncc1)c1c(O)c2ccccc2n(Cc2ccccc2)c1=O`: the cytotoxicity was -2.4% (inactive).

Regarding `CCCCN1C(=O)NC(=O)C2(Cc3c(nc4c(C)cccn4c3=O)N3CCc4ccccc4C32)C1=O` (stereo not given), the cytotoxicity is 13.9% (inactive).

`COCCOC(=O)c1c(N)n(Cc2ccc(OC)cc2)c2nc3ccccc3nc12`: the cytotoxicity was -32.4% (inactive).

For the compound `Cc1cccc(-c2nc3ccccc3c(=O)n2-n2cccc2)c1`, the cytotoxicity is 19.1% (inactive).

As to `CCC(=NCc1cccnc1)c1c(O)n(C2CCCCC2)c(=O)[nH]c1=O`, the cytotoxicity was -32.8% (inactive).

In the case of `CC(=NCCCN1CCOCC1)c1c(O)[nH]c(=O)[nH]c1=O`, the cytotoxicity is 3.3% (inactive).

Source of the values: PubChem BioAssay AID430 (Sanford-Burnham Center for Chemical Genomics, 2006).
